# Assay results published in PubChem BioAssay (Tox21).
# Values joined by “and” are separate entries in the source; they are usually repeats but may differ in a detail not shown here. Equal values may be shown once. Records with an inconclusive call do not appear. Entries that show only a call come without a potency. More than one record can exist for a structure, and the calls need not agree. Active and inactive are the calls of the source. Unless noted, the call rests on the fitted dose curve; in most records, active means well fitted curve in the direction sought with a large enough effect in the repeat runs; inconclusive means weak or mixed curves; inactive means no such curve, though single readings can be large; an effect the other way counts as inactive or inconclusive.
# Columns and labels:
# [1] = qHTS assay to identify aromatase inhibitors - cell viability counter screen (AID 743084);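 further: cells stimulated with testosterone during compound exposure; nearly all actives have a fitted effect of over 55% in size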; further: potency means the concentration at half of the fitted maximal effect
# [2] = qHTS assay to identify small molecule that activate the aryl hydrocarbon receptor (AhR) signaling pathway - cell viability counter screen (AID 743086); further: nearly all actives have a fitted effect of over 45% in size; further: potency means the concentration at half of the fitted maximal effect
# Procedure, shortened: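 Cytotoxicity counter screen: CellTiter-Fluor signal (30 min, 37 C) in 4000 HepG2 cells/well carrying the DRE-luciferase reporter, following 24 h compound exposure at 37 C.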
# [3] = qHTS assay to identify small molecule antagonists of the peroxisome proliferator-activated receptor gamma (PPARg) signaling pathway - cell viability counter screen (AID 743194); further: nearly all actives have a fitted effect of over 55% in size; further: potency means the concentration at half of the fitted maximal effect
# Procedure, shortened: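 Viability was measured as CellTiter-Glo luminescence in GeneBLAzer PPARg UAS-bla HEK293H cells. These cells had been exposed 17 h at 37 C to compounds together with rosiglitazone at 50 nM final, with the beta-lactamase readout taken in the same wells.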
# [4] = qHTS assay for small molecule agonists of the antioxidant response element (ARE) signaling pathway (AID 743202; active means well fitted activation curve with a large enough effect in the signal ratio in the repeat runs, not every such curve was filed as active; the % refers to the signal ratio; further: potency means the concentration at half of the fitted maximal effect)
# Procedure, shortened: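 Quantitative high-throughput format in HepG2 cells bearing an integrated ARE-beta-lactamase reporter. Compound exposure lasted 16 h at 37 C, and fluorescence was read 2 h after adding LiveBLAzer B/G substrate at room temperature.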
# [5] = qHTS assay for small molecule activators of the heat shock response signaling pathway (AID 743210; active means well fitted activation curve with a large enough effect in the signal ratio in the repeat runs, with a control signal flat, not every such curve was filed as active; the % refers to the signal ratio;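 further: HeLa cells with beta-lactamase reporter driven by heat shock elements; series mostly up to about 63 µM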)
# Procedure, shortened: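 HeLa HSE-bla cells, overnight plating; cpd in DMSO 5 h, 37 C; LiveBLAzer B/G FRET substrate 2.5 h RT; fluorescence intensity read.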
# [6] = qHTS assay to identify small molecule agonists of the peroxisome proliferator-activated receptor delta (PPARd) signaling pathway - cell viability counter screen (AID 743211); further: nearly all actives have a fitted effect of over 55% in size; further: potency means the concentration at half of the fitted maximal effect
# Procedure, shortened: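 qHTS cell viability: PPARd-bla HEK293H; 17 h cpd, 37C; CellTiter-Glo, luminescence at 30 min RT.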
# [7] = target: Peroxisome proliferator-activated receptor delta (Homo sapiens) (UniProt Q03181); assay: qHTS assay to identify small molecule agonists of the peroxisome proliferator-activated receptor delta (PPARd) signaling pathway (AID 743212; calls by dose curve)
# Procedure, shortened: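 HEK293H PPARd-bla cells; 5 h preincubation 37 C/5% CO2; compound (DMSO) 37 C; LiveBLAzer B/G FRET substrate 2 h RT; fluorescence intensity.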
# [8] = qHTS assay to identify small molecule antagonists of the peroxisome proliferator-activated receptor delta (PPARd) signaling pathway - cell viability counter screen (AID 743213); further: nearly all actives have a fitted effect of over 50% in size; further: potency means the concentration at half of the fitted maximal effect
# Procedure, shortened: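 Cytotoxicity counter screen: CellTiter-Glo luminescence read 30 min after addition, in the same wells as the reporter assay. There, PPARd UAS-bla HEK293H cells (3000/well) were treated 17 h at 37 C with compound and 300 nM L165041.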
# [9] = target: Peroxisome proliferator-activated receptor delta (Homo sapiens) (UniProt Q03181); assay: qHTS assay to identify small molecule antagonists of the peroxisome proliferator-activated receptor delta (PPARd) signaling pathway (AID 743215; active means well fitted inhibition curve with a large enough effect in the signal ratio in the repeat runs, not every such curve was filed as active; the % refers to the signal ratio;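 further: cells stimulated with agonist L165041 at 300 nM final during compound exposure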; further: potency means the concentration at half of the fitted maximal effect)
# Procedure, shortened: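 HEK293H UAS-bla, PPARd; agonist L165041 300 nM final with cpd in DMSO; 37 C 17 h; FRET substrate, RT 2 h; fluorescence intensity.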
# [10] = qHTS assay to identify small molecule agonists of the farnesoid-X-receptor (FXR) signaling pathway - cell viability counter screen (AID 743218); further: nearly all actives have a fitted effect of over 45% in size; further: potency means the concentration at half of the fitted maximal effect
# Procedure, shortened: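 Parallel cytotoxicity test: compound-treated (16 h, 37 C) HEK 293T FXR-bla reporter cells were lysed with CellTiter-Glo and luminescence recorded.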
# [11] = qHTS assay to identify small molecule antagonists of the farnesoid-X-receptor (FXR) signaling pathway - cell viability counter screen (AID 743221; active means well fitted cell-killing curve with a large enough effect in the repeat runs, not every such curve was filed as active; further: nearly all actives have a fitted effect of over 50% in size; further: potency means the concentration at half of the fitted maximal effect)
# Procedure, shortened: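 After a 5 h settling period, FXR-bla HEK 293T cells receive compound and chenodeoxycholic acid (50 uM final) and incubate 16 h at 37 C; CellTiter-Glo luminescence, read after 30 min at room temperature, reports cell viability.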
# [12] = target: Vitamin D3 receptor (Homo sapiens) (UniProt P11473); assay: qHTS assay to identify small molecule agonists of the vitamin D receptor (VDR) signaling pathway (AID 743222; calls by dose curve)
# Procedure, shortened: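 In VDR-bla cells, compound-induced beta-lactamase expression is quantified by FRET substrate fluorescence. Treatment lasts 16 h at 37C; substrate develops 2 h at room temperature.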
# [13] = qHTS assay for small molecule agonists of the antioxidant response element (ARE) signaling pathway - cell viability counter screen (AID 743203; calls by dose curve; further: nearly all actives have a fitted effect of over 55% in size; further: potency means the concentration at half of the fitted maximal effect)
# Procedure, shortened: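 Following 16 hrs of compound treatment at 37C, HepG2 cells with an ARE-controlled beta-lactamase gene were lysed with CellTiter-Glo. Luminescence was read after 30 min at room temperature.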
# [14] = qHTS assay for small molecule activators of the heat shock response signaling pathway - cell viability counter screen (AID 743209); further: nearly all actives have a fitted effect of over 50% in size; further: potency means the concentration at half of the fitted maximal effect
# Procedure, shortened: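 Readout: CellTiter-Glo luminescence, 30 min at room temperature. System: HSE-bla HeLa cells, 1500/well, plated overnight. Treatment: compounds in DMSO, 5 h at 37 C.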
# [15] = target: Bile acid receptor (Homo sapiens) (UniProt Q96RI1); assay: qHTS assay to identify small molecule antagonists of the farnesoid-X-receptor (FXR) signaling pathway (AID 743217; active means well fitted inhibition curve with a large enough effect in the signal ratio in the repeat runs, not every such curve was filed as active; the % refers to the signal ratio)
# Procedure, shortened: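 GeneBLAzer FXR-UAS-bla HEK 293T, CDCA-stimulated (50 uM final). Compound treatment 16 h, 37 °C. Detection: beta-lactamase cleavage of B/G FRET substrate, fluorescence.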
# [16] = target: Bile acid receptor (Homo sapiens) (UniProt Q96RI1); assay: qHTS assay to identify small molecule agonists of the farnesoid-X-receptor (FXR) signaling pathway (AID 743220; active means well fitted activation curve with a large enough effect in the signal ratio in the repeat runs, not every such curve was filed as active; the % refers to the signal ratio)
# Procedure, shortened: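 Beta-lactamase reporter under UAS control in GeneBLAzer FXR HEK 293T cells (5000/well) measured with LiveBLAzer FRET substrate after 2 h at room temperature. Compound exposure lasted 16 h at 37C.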
# [17] = target: Peroxisome proliferator-activated receptor gamma (Homo sapiens) (UniProt P37231); assay: qHTS assay to identify small molecule agonists of the peroxisome proliferator-activated receptor gamma (PPARg) signaling pathway (AID 743094; active means well fitted activation curve with a large enough effect in the signal ratio in the repeat runs, not every such curve was filed as active; the % refers to the signal ratio)
# Procedure, shortened: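 Compounds dissolved in DMSO were added to PPARg UAS-bla HEK293H cells for 17 h at 37C, and reporter expression was quantified by fluorescence intensity after 1 h with LiveBLAzer B/G FRET substrate.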
# [18] = target: Vitamin D3 receptor (Homo sapiens) (UniProt P11473); assay: qHTS assay to identify small molecule antagonists of the vitamin D receptor (VDR) signaling pathway (AID 743223; active means well fitted inhibition curve with a large enough effect in the signal ratio in the repeat runs, not every such curve was filed as active; the % refers to the signal ratio)
# Procedure, shortened: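 Reporter line VDR-bla; stimulus 1alpha,25-(OH)2 vitamin D3, 3 nM final; compound co-addition, 16 h 37C/5% CO2; LiveBLAzer B/G substrate 2 h RT; fluorescence intensity.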
# Sequence of Peroxisome proliferator-activated receptor delta (Homo sapiens) (Q03181 whole entry, looked up): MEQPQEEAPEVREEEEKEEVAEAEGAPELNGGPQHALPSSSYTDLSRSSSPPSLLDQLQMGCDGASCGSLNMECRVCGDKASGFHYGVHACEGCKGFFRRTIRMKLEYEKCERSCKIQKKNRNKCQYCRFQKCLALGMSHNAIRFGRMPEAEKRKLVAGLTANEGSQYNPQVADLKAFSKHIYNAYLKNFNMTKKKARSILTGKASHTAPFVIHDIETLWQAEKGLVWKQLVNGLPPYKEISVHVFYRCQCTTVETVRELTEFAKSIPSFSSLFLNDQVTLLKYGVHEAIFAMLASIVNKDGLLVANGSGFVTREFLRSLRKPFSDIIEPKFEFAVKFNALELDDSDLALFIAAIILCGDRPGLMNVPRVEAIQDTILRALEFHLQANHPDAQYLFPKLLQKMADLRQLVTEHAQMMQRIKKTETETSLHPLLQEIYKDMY
# Sequence of Vitamin D3 receptor (Homo sapiens) (P11473 whole entry, looked up): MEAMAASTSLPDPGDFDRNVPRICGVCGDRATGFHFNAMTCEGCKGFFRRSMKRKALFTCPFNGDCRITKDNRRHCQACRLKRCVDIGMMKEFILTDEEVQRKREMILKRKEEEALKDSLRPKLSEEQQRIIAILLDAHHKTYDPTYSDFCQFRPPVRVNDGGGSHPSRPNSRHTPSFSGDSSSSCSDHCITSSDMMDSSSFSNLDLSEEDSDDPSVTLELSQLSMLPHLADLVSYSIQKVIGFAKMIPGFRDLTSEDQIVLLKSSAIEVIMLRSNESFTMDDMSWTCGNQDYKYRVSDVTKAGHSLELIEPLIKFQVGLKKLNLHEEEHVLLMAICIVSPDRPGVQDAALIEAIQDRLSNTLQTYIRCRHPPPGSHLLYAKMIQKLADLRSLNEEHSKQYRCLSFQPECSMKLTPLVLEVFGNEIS
# Sequence of Bile acid receptor (Homo sapiens) (Q96RI1 whole entry, looked up): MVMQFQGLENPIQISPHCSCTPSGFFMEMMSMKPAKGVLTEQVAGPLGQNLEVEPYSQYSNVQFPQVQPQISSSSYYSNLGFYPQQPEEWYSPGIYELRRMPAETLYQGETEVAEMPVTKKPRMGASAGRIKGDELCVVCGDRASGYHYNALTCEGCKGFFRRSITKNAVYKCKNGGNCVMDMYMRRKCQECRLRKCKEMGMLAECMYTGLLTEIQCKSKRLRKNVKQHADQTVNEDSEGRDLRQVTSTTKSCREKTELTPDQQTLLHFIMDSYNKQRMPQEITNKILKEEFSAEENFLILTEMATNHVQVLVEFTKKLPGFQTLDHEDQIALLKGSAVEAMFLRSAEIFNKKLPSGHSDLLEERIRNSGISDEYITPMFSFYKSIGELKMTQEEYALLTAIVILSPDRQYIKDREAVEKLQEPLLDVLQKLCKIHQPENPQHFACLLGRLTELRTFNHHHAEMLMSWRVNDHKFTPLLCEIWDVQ
# Sequence of Peroxisome proliferator-activated receptor gamma (Homo sapiens) (P37231 whole entry, looked up): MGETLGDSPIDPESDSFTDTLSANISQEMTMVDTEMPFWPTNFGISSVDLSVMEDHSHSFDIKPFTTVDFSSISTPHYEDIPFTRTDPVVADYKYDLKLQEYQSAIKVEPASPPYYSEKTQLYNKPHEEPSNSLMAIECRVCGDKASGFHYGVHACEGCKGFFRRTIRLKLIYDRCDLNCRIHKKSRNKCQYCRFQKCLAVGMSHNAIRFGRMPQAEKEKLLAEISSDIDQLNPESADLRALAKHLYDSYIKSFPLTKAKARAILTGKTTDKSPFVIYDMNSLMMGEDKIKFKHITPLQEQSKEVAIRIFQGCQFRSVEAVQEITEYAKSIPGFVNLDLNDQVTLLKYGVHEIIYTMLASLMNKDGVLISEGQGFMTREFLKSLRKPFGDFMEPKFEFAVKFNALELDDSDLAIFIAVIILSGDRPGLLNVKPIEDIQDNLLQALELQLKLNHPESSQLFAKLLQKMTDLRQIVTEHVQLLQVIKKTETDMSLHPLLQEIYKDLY
Compound,Potency [1],Potency [2],Potency [3],Potency [4],Potency [5],Potency [6],Potency [7],Potency [8],Potency [9],Potency [10],Potency [11],Potency [12],Potency [13],Potency [14],Potency [15],Potency [16],Potency [17],Potency [18]
Cc1cc(N)c(S(=O)(=O)O)cc1Cl,inactive,inactive,inactive,inactive,inactive,inactive,inactive,inactive,inactive,inactive,inactive,inactive,–,–,–,–,–,–
CC(C)(C)CC(C)(C)c1ccc(O)c(Cc2ccc(Cl)cc2Cl)c1,inactive,inactive,–,–,–,26.6 µM (active),–,26.6 µM (active),–,–,33.5 µM (active),–,13.3 µM (active),23.7 µM (active),–,–,–,–
CCCCc1oc2ccc(NS(C)(=O)=O)cc2c1C(=O)c1ccc(OCCCN(CCCC)CCCC)cc1,29.8 µM (active),26.6 µM (active),29.8 µM (active),–,–,16.8 µM (active),–,23.7 µM (active),–,26.6 µM (active),–,–,26.6 µM (active),–,–,–,–,–
NC(=O)CC[C@@H]1NC(=O)[C@H](Cc2ccccc2)NC(=O)[C@H](Cc2ccc(O)cc2)NC(=O)CCSSC[C@@H](C(=O)N2CCC[C@H]2C(=O)N[C@@H](CCCN=C(N)N)C(=O)NCC(N)=O)NC(=O)[C@H](CC(N)=O)NC1=O,inactive,inactive,inactive,–,–,inactive,–,inactive,–,inactive,inactive,inactive,inactive,inactive,–,–,–,–
S=c1[nH]c2ccccc2s1,inactive,inactive,–,–,–,inactive,inactive,inactive,–,–,inactive,–,inactive,–,–,–,–,–
CC(C)(C)C(=O)OCOC(=O)[C@@H]1N2C(=O)[C@@H](NC(=O)[C@H](N)c3ccccc3)[C@H]2SC1(C)C,inactive,inactive,inactive,–,–,inactive,inactive,inactive,inactive,inactive,inactive,inactive,inactive,inactive,inactive,inactive,–,–
C=C(C)C(=O)OCC(O)COc1ccc(C(C)(C)c2ccc(OCC(O)COC(=O)C(=C)C)cc2)cc1 (configuration not stated),61.1 µM (active),inactive,–,–,–,54.9 µM (active),inactive,13.8 µM (active),27.5 µM (active),–,–,inactive,inactive,–,–,inactive,–,–
Cc1cccc(S(=O)(=O)O)c1C,inactive,inactive,inactive,inactive,inactive,inactive,inactive,inactive,inactive,inactive,inactive,inactive,–,inactive,–,–,–,–
On1ccccc1=S,0.539 µM (active),inactive,24.3 µM (active),15.2 µM (active),–,0.385 µM (active),–,0.685 µM (active),–,0.385 µM (active),–,–,inactive,0.153 µM (active),–,–,–,–
CN(C)C(=O)C1(N2CCCCC2)CCN(CC[C@@]2(c3ccc(Cl)c(Cl)c3)CN(C(=O)c3ccccc3)CCO2)CC1,50.9 µM (active),20.3 µM (active),16.2 µM (active),–,–,11.5 µM (active),–,16.2 µM (active),–,16.2 µM (active),32.4 µM (active),inactive,–,51.3 µM (active),–,–,–,–
CC(C)(C)CC(C)(C)c1ccc(OCCOCC[N+](C)(C)Cc2ccccc2)cc1,23.7 µM (active) and 24.3 µM (active),inactive and 61.1 µM (active),19.5 µM (active) and 29.8 µM (active),–,–,21.9 µM (active) and 21.1 µM (active),–,17.4 µM (active),–,48.9 µM (active),43.6 µM (active) and 26.6 µM (active),–,21.7 µM (active) and 29.8 µM (active),34.6 µM (active),inactive,inactive,inactive,–
CCN(CC)CCNC(=O)c1c(C)[nH]c(/C=C2\C(=O)Nc3ccc(F)cc32)c1C,26.6 µM (active),11.9 µM (active),16.8 µM (active),–,inactive,23.7 µM (active),–,4.73 µM (active),–,13.3 µM (active),21.1 µM (active),–,29.8 µM (active),–,–,–,–,–
CC1=NC(C)OC1C (configuration not stated),inactive,inactive,inactive,30.6 µM (active),inactive,inactive,–,inactive,–,inactive,inactive,–,inactive,inactive,–,–,–,–
Cc1ccc2oc(CN(Cc3ccccc3)C(=O)Nc3c(F)cc(F)cc3F)c(-c3ccc(Cl)cc3)c2c1,inactive,inactive,inactive,–,–,inactive,–,inactive,–,inactive,inactive,–,–,inactive,–,inactive,–,inactive
CC(C)OC(=O)c1cc2c(OCC(O)CNC(C)(C)C)cccc2[nH]1 (configuration not stated),inactive,inactive,–,–,inactive,–,–,inactive,inactive,inactive,–,inactive,–,inactive,–,–,–,–
CCCCCCCCCCCCCCCCCC[N+](C)(C)C,27.4 µM (active),inactive,27.6 µM (active),–,–,13.8 µM (active),–,27.6 µM (active),–,24.6 µM (active),55.1 µM (active),–,48.7 µM (active),34.8 µM (active),–,–,–,–
O=C(Nc1ccc(Oc2ccc(Cl)cc2)c(Cl)c1)c1cc(I)cc(I)c1O,inactive,inactive,5.31 µM (active),–,–,–,–,–,–,–,–,inactive,–,–,–,inactive,inactive,–
